The sample as a whole holds a higher share of hits than the screen did. How many sequences the whole screen found active is unknown.

The values below come from the supplement of paper PMC3724861.

The test deals with T1, Caupolican (Caup) homeodomain DNA-binding domain.
T1 sequence: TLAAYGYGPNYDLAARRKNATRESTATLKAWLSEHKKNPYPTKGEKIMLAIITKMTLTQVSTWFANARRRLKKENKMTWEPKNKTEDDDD
In words: PBM E-score (8-mer, recovered from the published 9-mer minima) (E-score (dimensionless, -0.5 to 0.5)); Drosophila protein; higher = stronger relative binding preference, active = 0.31 or more. The essentials:
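An enrichment score, with higher meaning stronger, expresses relative binding preference for each short DNA word. The protein used was Caup's homeodomain DNA-binding domain (residues 214-303), produced by in vitro transcription and translation and tested at 100 nM on custom-designed protein binding microarrays. The 8-mer values were recovered from published 9-mer scores, each equal to the lower of its two constituent 8-mer scores.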
ACGTGTTC: the “PBM E-score” value is 0.279 (inactive).

As to ACGACTGC, the “PBM E-score” value was -0.0879 (inactive).

AGGTACAG: the “PBM E-score” value is 0.146 (inactive).

Turning to ATAACAGC, the “PBM E-score” value was 0.148 (inactive).

On to CATGAAGA, for which the “PBM E-score” value is 0.0832 (inactive).

Turning to GGTGTTTA, the “PBM E-score” value was 0.124 (inactive).

For the sequence GTGTAAAC, the “PBM E-score” value was 0.293 (inactive).

On to TAACTATA, for which the “PBM E-score” value is 0.18 (inactive).

As to TCAACAAA, the “PBM E-score” value was 0.157 (inactive).

Consider GACAACTC, for which the “PBM E-score” value was 0.191 (inactive).

On to CGAACGTC, for which the “PBM E-score” value was -0.121 (inactive).

In the case of ACACATGA, the “PBM E-score” value was 0.265 (inactive).

For the sequence CTACAAGA, the “PBM E-score” value is 0.263 (inactive).

CATCTGAC: the “PBM E-score” value was 0.0423 (inactive).

Take GATCTACA: the “PBM E-score” value is 0.145 (inactive).

As to AATATTGG, the “PBM E-score” value was 0.0704 (inactive).

Turning to CAACAACA, the “PBM E-score” value is 0.408 (active).

With AGCAAGAC, the “PBM E-score” value was 0.0516 (inactive).

For the sequence TATGTTGA, the “PBM E-score” value is 0.288 (inactive).

Take AGATATCC: the “PBM E-score” value is 0.0875 (inactive).

On to ATGTATTC, for which the “PBM E-score” value is 0.222 (inactive).

For ATATGATC, the “PBM E-score” value is 0.134 (inactive).

Regarding CTAGCAAC, the “PBM E-score” value was 0.101 (inactive).

For the sequence GCCACGTA, the “PBM E-score” value is -0.0264 (inactive).

In the case of ACGAACAG, the “PBM E-score” value is 0.137 (inactive).

For ATTTGTAA, the “PBM E-score” value was 0.277 (inactive).

ATGTCGAG: the “PBM E-score” value is 0.274 (inactive).

In the case of ACATATAG, the “PBM E-score” value was 0.256 (inactive).

For CCGGGTCA, the “PBM E-score” value was -0.18 (inactive).

Consider ATTACAAC, for which the “PBM E-score” value was 0.37 (active).

With TGAGGGCA, the “PBM E-score” value is -0.108 (inactive).

Regarding CATATGTA, the “PBM E-score” value was 0.334 (active).

Regarding CATACACA, the “PBM E-score” value was 0.309 (inactive).

For the sequence ATTAACAC, the “PBM E-score” value was 0.326 (active).

For CACAACAC, the “PBM E-score” value was 0.265 (inactive).

On to AGTTATTG, for which the “PBM E-score” value is 0.11 (inactive).

On to AGTACAAG, for which the “PBM E-score” value is 0.416 (active).

For GTAGTTCA, the “PBM E-score” value is 0.136 (inactive).

For AAATGTAC, the “PBM E-score” value was 0.279 (inactive).

In the case of CCCTAGCG, the “PBM E-score” value was -0.171 (inactive).

ACACATGC: the “PBM E-score” value is 0.236 (inactive).

Turning to AAGCGGAT, the “PBM E-score” value was -0.113 (inactive).

In the case of TAATGTAA, the “PBM E-score” value is 0.315 (active).

In the case of CGATGTAG, the “PBM E-score” value is 0.179 (inactive).

Regarding AGTCTAAG, the “PBM E-score” value was 0.0473 (inactive).

On to CACATCAA, for which the “PBM E-score” value was 0.0655 (inactive).

On to CCTTGTCG, for which the “PBM E-score” value is 0.277 (inactive).

As to GGGTCAAA, the “PBM E-score” value was -0.108 (inactive).

For the sequence TGACTGAA, the “PBM E-score” value was -0.0626 (inactive).

Turning to AAGGTACC, the “PBM E-score” value is -0.127 (inactive).

For AACGCCCG, the “PBM E-score” value was -0.108 (inactive).

Consider CCGTGTTA, for which the “PBM E-score” value is 0.321 (active).

As for ACGGCAGT, the “PBM E-score” value was -0.0873 (inactive).

As to GAACACGC, the “PBM E-score” value was 0.254 (inactive).

CTGTAGTC: the “PBM E-score” value was 0.0608 (inactive).

As to GCCTTGTA, the “PBM E-score” value was 0.321 (active).

Turning to CTCCGGAA, the “PBM E-score” value is -0.126 (inactive).

As to CCGTAAAA, the “PBM E-score” value was -0.0169 (inactive).

As to AGAACAAC, the “PBM E-score” value is 0.229 (inactive).

Take CGTGTCGA: the “PBM E-score” value is 0.281 (inactive).

For the sequence ACATATTA, the “PBM E-score” value was 0.33 (active).

Consider GCATGTCA, for which the “PBM E-score” value is 0.44 (active).

Take GTGTTAAA: the “PBM E-score” value was 0.246 (inactive).

As to CATGTACG, the “PBM E-score” value is 0.409 (active).

As for CTATTGGA, the “PBM E-score” value is 0.00708 (inactive).

Regarding GGACAACA, the “PBM E-score” value was 0.336 (active).

Take CTCTAGGC: the “PBM E-score” value is -0.16 (inactive).

On to GCGTGTTA, for which the “PBM E-score” value was 0.284 (inactive).

In the case of AGATTTTA, the “PBM E-score” value is 0.0905 (inactive).

Take TAACAACA: the “PBM E-score” value is 0.406 (active).

For the sequence ATCATAAC, the “PBM E-score” value was 0.156 (inactive).

Regarding ACCTCGCC, the “PBM E-score” value is -0.212 (inactive).

Consider GTGTCAGA, for which the “PBM E-score” value is 0.245 (inactive).

For the sequence AGCATGTC, the “PBM E-score” value was 0.376 (active).

Consider ATGTTCAA, for which the “PBM E-score” value is 0.327 (active).

ATGCGAAA: the “PBM E-score” value is 0.0128 (inactive).

For GGCATGGA, the “PBM E-score” value is -0.0635 (inactive).

In the case of ACATGTCT, the “PBM E-score” value is 0.417 (active).

Regarding ATATTACG, the “PBM E-score” value is 0.16 (inactive).

With AGTGCGCC, the “PBM E-score” value was -0.17 (inactive).

GTATAAGA: the “PBM E-score” value is 0.112 (inactive).

AACATCAC: the “PBM E-score” value is 0.267 (inactive).

As to CCTGTTAA, the “PBM E-score” value is 0.188 (inactive).

Regarding AACCCGCG, the “PBM E-score” value was -0.0635 (inactive).

Consider CTATGCTC, for which the “PBM E-score” value is 0.0374 (inactive).

On to CTGTTCAA, for which the “PBM E-score” value is 0.0792 (inactive).

Turning to CTTGTATA, the “PBM E-score” value is 0.353 (active).

As to ACAGTTGC, the “PBM E-score” value was 0.0312 (inactive).

AACAACGC: the “PBM E-score” value was 0.182 (inactive).

On to ACAGGCGT, for which the “PBM E-score” value is -0.013 (inactive).

ACAACACC: the “PBM E-score” value was 0.301 (inactive).

On to ATGTACTG, for which the “PBM E-score” value is 0.339 (active).

With AATACAGA, the “PBM E-score” value was 0.18 (inactive).

As to AGCGACAA, the “PBM E-score” value is 0.228 (inactive).

As for TCACATGA, the “PBM E-score” value is 0.182 (inactive).

Regarding CTTTGCTC, the “PBM E-score” value was -0.0311 (inactive).

On to AGCATGAC, for which the “PBM E-score” value was 0.0874 (inactive).

Take GTAGACAA: the “PBM E-score” value was 0.313 (active).

AAGGAATT: the “PBM E-score” value was -0.0309 (inactive).

With GTACATTA, the “PBM E-score” value is 0.322 (active).

For ACTGTACC, the “PBM E-score” value was 0.107 (inactive).

In the case of TCATGACA, the “PBM E-score” value was 0.313 (active).

For CGACATGA, the “PBM E-score” value is 0.395 (active).

For the sequence CTTACAAG, the “PBM E-score” value was 0.343 (active).

CCGGAAAG: the “PBM E-score” value was -0.15 (inactive).

As to ATTATCGC, the “PBM E-score” value was 0.0263 (inactive).

With GACATAAA, the “PBM E-score” value was 0.288 (inactive).

For the sequence AGGAAGGA, the “PBM E-score” value was -0.0149 (inactive).

Take CGGTGAAA: the “PBM E-score” value is -0.001 (inactive).

GGCGACAA: the “PBM E-score” value was 0.138 (inactive).

On to GATTTGCC, for which the “PBM E-score” value was -0.0122 (inactive).

For CATGACGC, the “PBM E-score” value is 0.032 (inactive).

For ATATTACA, the “PBM E-score” value is 0.35 (active).

AACGCTGG: the “PBM E-score” value was -0.0926 (inactive).

As for AGTTAACA, the “PBM E-score” value was 0.265 (inactive).

As to GTATACAC, the “PBM E-score” value was 0.249 (inactive).

For GAGTTTAC, the “PBM E-score” value was -0.00241 (inactive).

As to ATTCCTTA, the “PBM E-score” value was 0.0011 (inactive).

With CGTGTAGC, the “PBM E-score” value is 0.276 (inactive).

Regarding AAGCCTGC, the “PBM E-score” value was -0.156 (inactive).

As for AGTACACG, the “PBM E-score” value was 0.376 (active).

In the case of GATGTAAA, the “PBM E-score” value is 0.305 (inactive).

Regarding CACATGAC, the “PBM E-score” value is 0.242 (inactive).

As to ATGTGTCA, the “PBM E-score” value was 0.297 (inactive).

Regarding TAATTACA, the “PBM E-score” value was 0.335 (active).

As for ATGTATAG, the “PBM E-score” value was 0.276 (inactive).

Turning to AACATGCG, the “PBM E-score” value is 0.356 (active).

For the sequence AGGTTGTG, the “PBM E-score” value was 0.133 (inactive).

Turning to GCCCAGCC, the “PBM E-score” value is -0.262 (inactive).

ATCCATGA: the “PBM E-score” value was 0.0343 (inactive).

Take CACTGCCC: the “PBM E-score” value is -0.0974 (inactive).

With ACTATGTA, the “PBM E-score” value is 0.312 (active).

As to AACAAACG, the “PBM E-score” value is 0.114 (inactive).

Turning to ATATGTTG, the “PBM E-score” value is 0.324 (active).

In the case of CCTGTTCG, the “PBM E-score” value is 0.0935 (inactive).

As for ATTACTAC, the “PBM E-score” value was 0.293 (inactive).

Turning to CAATTACG, the “PBM E-score” value was 0.0582 (inactive).

With AGACAACG, the “PBM E-score” value is 0.231 (inactive).

For GCTAGGCC, the “PBM E-score” value was -0.238 (inactive).

Regarding ACAAGGAG, the “PBM E-score” value is 0.224 (inactive).

Consider TCTATCCA, for which the “PBM E-score” value is -0.0275 (inactive).

For CGATCAAA, the “PBM E-score” value is -0.00998 (inactive).

As to CTATTAAC, the “PBM E-score” value was 0.178 (inactive).

For the sequence CTCTGTAA, the “PBM E-score” value was 0.12 (inactive).

Turning to AACCTTAA, the “PBM E-score” value is -0.0003 (inactive).

As for GCCATGGC, the “PBM E-score” value is -0.246 (inactive).
